Experimental data reported in ChEMBL document CHEMBL3988442, “University of Dundee, Small-Polar-MMV Screening Library” (2021).

Experiments:
[1] = target: T1, Aspartate--tRNA(Asp/Asn) ligase (Mycobacterium tuberculosis (strain ATCC 25618 / H37Rv)) (UniProt P9WFW3); experiment: Assay for Asp RNA synthetase-1 from Mycobacterium tuberculosis; format: functional; parameters: scale not given: direction of the effect not stated beside the values; conditions: 30 µM; also: in the data most compounds retested in dose-response had high values
T1 sequence (whole entry): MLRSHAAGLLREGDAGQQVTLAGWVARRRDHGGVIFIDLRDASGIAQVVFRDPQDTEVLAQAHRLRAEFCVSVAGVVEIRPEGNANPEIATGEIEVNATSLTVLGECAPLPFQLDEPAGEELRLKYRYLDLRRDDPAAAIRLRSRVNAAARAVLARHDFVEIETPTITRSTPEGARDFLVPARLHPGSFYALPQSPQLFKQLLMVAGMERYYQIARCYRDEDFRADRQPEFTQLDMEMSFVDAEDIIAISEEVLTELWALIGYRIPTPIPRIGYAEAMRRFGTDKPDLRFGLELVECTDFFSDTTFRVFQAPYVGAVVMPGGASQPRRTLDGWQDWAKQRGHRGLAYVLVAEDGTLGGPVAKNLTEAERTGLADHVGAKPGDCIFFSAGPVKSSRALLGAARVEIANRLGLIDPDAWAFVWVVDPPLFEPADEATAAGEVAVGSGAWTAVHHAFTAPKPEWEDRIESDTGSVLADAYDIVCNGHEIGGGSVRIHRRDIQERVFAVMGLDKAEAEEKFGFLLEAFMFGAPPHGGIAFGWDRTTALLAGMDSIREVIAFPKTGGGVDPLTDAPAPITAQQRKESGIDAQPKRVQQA

[2] = target: Shiga toxin 2 (Escherichia coli O157:H7) (UniProt P09385+P09386); experiment: E. coli 0.157:H7 Shiga Toxin SOP - stx2 screening assay; format: functional; parameters: scale not given: direction of the effect not stated beside the values; conditions: 30 µM

Structure (SMILES) | Percent Effect [1] [%] | Percent Effect [2] [%]
CC(=O)N1CCCCC1c1nc2c(c(N3CCCCC3)n1)CN(C)CC2 (configuration not stated) | -1.98 | 2.68
O=C(NC1CCCC1)N1CCCC(c2nccn2Cc2ccncc2)C1 (configuration not stated) | -4.62 | 12.8
CS(=O)(=O)NC[C@]12COC[C@H]1CN(CC1CCCC1)C2 | 0.107 | 6.37
CCC(C)(NCC(=O)Nc1ccccc1)c1nc(C)cs1 (configuration not stated) | 1.93 | 15.8
CNC(=O)[C@@]12CCC3(CCN(S(C)(=O)=O)CC3)[C@@H]1CN(S(C)(=O)=O)C2 | 0.0987 | -5.23
Cc1cc(C[S+]([O-])CC(=O)NCc2cccs2)no1 (configuration not stated) | -0.395 | 9.34
CNC(=O)c1cccc(NC(=O)Cn2nc(-c3cccs3)oc2=O)c1 | -8.92 | -55.6
Cc1cccc(C(=O)NC2CCN(c3cnn(C)c3)C2=O)n1 (configuration not stated) | 2.04 | -29.9
Cc1nc(C(=O)N2CCC(Cc3cnc4[nH]ccc4c3)C2)co1 (configuration not stated) | 1.31 | 62.2
Cc1ncsc1C(=O)N1CCCN(Cc2cscn2)CC1 | 1.47 | 16.9
OC[C@H]1CC[C@]2(CC1)CN(Cc1ccccc1F)Cc1ccccc1O2 | -2.81 | 20.1
CS(=O)(=O)c1cccc(C(N)c2ccc(F)c(F)c2)c1 (configuration not stated) | -1.19 | -2.5
COCCN1CCC(CN(CC2CCCO2)C(=O)COC)CC1 (configuration not stated) | -4.26 | -0.207
COCCN1C(=O)C[C@@H]2[C@H]1CCN2C(=O)COc1ccccc1 | -2.36 | -1.37
Cc1cc(C)n(C2CCCN(C(=O)c3ccc(F)cc3F)C2)n1 (configuration not stated) | 7.84 | -0.315
CCS(=O)(=O)N(C)c1ccc(C(=O)N2CCCC(C)C2)cc1 (configuration not stated) | -3.31 | -3.21
CC1c2ncc(COc3cccnc3)n2CCN1C(=O)Cc1ccco1 (configuration not stated) | -1.45 | -2.51
CN(C)CCN1CCOCC2(C1)CN(Cc1ccsc1)CCO2 (configuration not stated) | 6.63 | 3.8
O=C(c1n[nH]c2c1CCN(Cc1nccs1)C2)N1CCCC1 | -0.578 | -3.88
CN(C)C1CCN(C(=O)c2ccc(Cn3ccccc3=O)o2)CC1 | 1.63 | -10.4
Cn1cnc(S(=O)(=O)NCCCN2CCOCC2)c1Cl | 3.04 | 18.7
CC(Cn1cccn1)NC(=O)N(C)Cc1ccc(Cl)s1 (configuration not stated) | -7.31 | -6.54
COc1cccc(CC(=O)N2CCc3ncnc(NC(C)C)c3CC2)c1 | -0.351 | -3.19
CN(Cc1ccccn1)C1COC2(CCN(Cc3cccnc3)CC2)C1 (configuration not stated) | -2.07 | -24.6
COc1cc(C)nc(N2CCN(C(=O)CCc3nccs3)CC2)n1 | 2.87 | -3.5
CCc1ccc(O)c(C(=O)NC2CCN(Cc3ccncc3)CC2)c1 | -4.26 | -67.7

Structure (SMILES) | Percent Effect [1] [%] | Percent Effect [2] [%]
Cn1ncc2c1NC(=O)CC2c1ccccc1Cl (configuration not stated) | 1.14 | 6
Cc1cccc(CN2C(=O)CCC23CCN(c2ncc(F)cn2)CC3)n1 | -0.66 | -5.21
COc1cc(C(=O)N2CCCS2(=O)=O)cc(Cl)c1OC | -11.2 | -4.54
CC(C)CN1CCN(C(=O)NCc2cccnc2-n2cccn2)CC1 | -1.98 | -22.5
COc1ncccc1NC(=O)NCC(O)c1ccc(F)cc1F (configuration not stated) | 4.06 | -0.623
O=C(Nc1cccc(CN2CCOC2=O)c1)N1CCOCC1 | 1.78 | -57.1
CS(=O)(=O)N1CCOCC2(CN(Cc3ccsc3)CCO2)C1 (configuration not stated) | -4.1 | 7.57
Cc1ccc(C)c(C(=O)CN2C(=O)c3ccccc3CS2(=O)=O)c1 | 2.42 | -18.8
CC(C(=O)NCc1cccc(N2CC=CC2)c1)n1cccn1 (configuration not stated) | -1.41 | 27.1
CC[C@H](C)Nc1nccc(-c2cnc3sc(C)c(C)n3c2=O)n1 | 0.808 | -27.1
Cc1cc(C(=O)N[C@@H]2CCNC[C@H]2O)ccc1Cl | 2.13 | 14.6
Cc1cnn(C2CCCN(C(=O)CCCOc3cccc(F)c3)C2)c1 (configuration not stated) | -4.03 | 11.8
Cc1nn2cccnc2c1C(=O)N1CCCC(Nc2ccccc2)C1 (configuration not stated) | 1.98 | 8.26
CC1=N[C@@]2(CC[C@@H]3CN(Cc4ccccc4F)C[C@@H]32)C(=O)N1CC1CC1 | -6.8 | -2.95
O=S1(=O)COCCN1Cc1cccc(Cl)c1 | -0.479 | 10.7
NC(=O)NC(=O)CCN1CCCN(c2nccs2)CC1 | 1.54 | -33.2
Fc1ccc(CN2CCCC(c3nnc(-c4cnccn4)o3)C2)cc1F (configuration not stated) | 2.55 | -5.16
Cc1ccc(C(=O)N2CCC3(CC2)CC(N2CCOCC2)C3)cc1 | -1.52 | 3.95
COc1ccccc1CN1CC[C@]2(C[C@H](OC)CO2)C1 | -1.25 | -21.1
O=C(CCc1cccc(F)c1F)N1CCN(Cc2ccco2)CC1 | 0.502 | -2.83
O=C1CCC2(CCCN(CCc3ccccc3)C2)N1Cc1cccnc1 (configuration not stated) | 4.25 | -5.68
CC(C)(C)c1ncc2c(n1)CN(C(=O)c1ccc(-c3nc[nH]n3)cc1)C2 | -2.37 | -62.9
O=C(Cn1cccn1)NCC1(c2ccccc2)CC1 | -2.68 | 16.1
COC(=O)Cn1c(=O)nc2n1C(=O)N(c1ccc(Cl)cc1)C2 | 1.73 | -16.1
CCN(CC)C(=O)CCNC(=O)N1CCC(c2ccccc2)C1 (configuration not stated) | -1.42 | -20.3
CCc1cnc(CNc2ccc(C(=O)N3CCCC(C)C3)cc2C)o1 (configuration not stated) | -5.74 | 21.6

Structure (SMILES) | Percent Effect [1] [%] | Percent Effect [2] [%]
CCOC(=O)c1sc2ccsc2c1CNC(=O)CC | 1.08 | -9.72
CN(Cc1ccon1)C(=O)C1CC(=O)N(Cc2ccncc2)C1 (configuration not stated) | 5.91 | 6.22
O=C(NS(=O)(=O)c1ccccc1Cl)c1cccc2c1OCCO2 | -6.15 | -2.92
COCC(=O)N1CC[C@@H](O)[C@@H]1Cc1ccccc1 | 4.62 | 3.46
COc1cccc(COCC(=O)N2CCCC(n3ccnc3)C2)c1 (configuration not stated) | -3.41 | 23.8
CS(=O)(=O)N1CCOCC2(CN(Cc3ccco3)CCO2)C1 (configuration not stated) | -7.59 | -18.6
O=C(c1ccnnc1)N1CCN2C[C@H](Oc3cccc(F)c3)C[C@H]2C1 | -0.611 | -1.95
CN(Cc1nnc(-c2ccco2)o1)C1CCCN(c2cccnn2)C1 (configuration not stated) | 0.611 | -78.7
CN(C)C(=O)N1CCn2nc(CNC(=O)CCC(F)(F)F)cc2C1 | 2.12 | -7.2
NC(=O)COc1cccc(C(=O)N2CCCC(n3ccnc3)C2)c1 (configuration not stated) | 0.962 | -19.9
COCc1cc(NCCc2ccc(F)cc2)n2nccc2n1 | 4.6 | 4.14
COc1ccc(CC(=O)N2CCCN(c3ccc(C#N)cc3)CC2)cc1 | 5.93 | -7.8
CC(C(=O)NCCN1CCCCCC1)n1cncn1 (configuration not stated) | -4.21 | -27.3
Cc1cc(C)c2nc(CN3CCOC(CCO)C3)cc(O)c2c1 (configuration not stated) | -0.725 | -15.7
O=C(C1CCC1)N1CCC2(COCc3cnc(N4CCOCC4)nc32)C1 (configuration not stated) | 2.45 | -34.1
CCn1ncnc1C1CC(=O)NCc2nc3ccccn3c21 (configuration not stated) | -2.72 | 2.83
O=C(c1cscn1)N1CCC[C@]2(C[C@H](OCC3CC3)CO2)C1 | 3.34 | -17.4
Cc1ccc(-c2nnc(CN3CCOC(Cn4cccn4)C3)o2)cc1 (configuration not stated) | -0.257 | -10.3
COc1ccccc1CC(=O)N1CCC(NCc2cc[nH]c2)CC1 | -2.74 | -11.8
Cc1cc(C)n(CC2CCCCN2C(=O)c2ccc3nncn3c2)n1 (configuration not stated) | -3.1 | 14.5
O=C1CC[C@H]2[C@H](CCN2C(=O)C2CCCO2)N1Cc1ccncc1 (some centres not stated) | 3.48 | -64
Cc1ccc(CC(=O)N2CCOC(c3nc(C)n[nH]3)C2)cn1 (configuration not stated) | 1.92 | 0.301
Cc1ccc(N2CCN(C(=O)COc3nccc(C)n3)CC2)nn1 | -6.35 | -50.4
CN(C(=O)CN1CCOC(Cn2cccn2)C1)c1nccs1 (configuration not stated) | 5.6 | -22.6
Cc1ccc(C(=O)NCC2(O)CCOCC2)cc1Br | -1.3 | 8.46
CCS(=O)(=O)N1Cc2nccn2CC(COc2cccnc2)C1 (configuration not stated) | -1.75 | -12.5

Structure (SMILES) | Percent Effect [1] [%] | Percent Effect [2] [%]
COc1ncccc1NC(=O)NC1CCOc2ccccc21 (configuration not stated) | -3.76 | -5.5
Cc1ccc(C(=O)N2CCN(CCC(C)(C)C)CC2)c(=O)[nH]1 | -4.54 | 1.57
c1ccc(OCCCNCCn2cccn2)cc1 | -1.5 | -44.6
Cn1ccnc1COc1ccc(CN2CCN(CCO)CC2)cc1 | -5.49 | -50.7
CCn1ccnc1CN1CCN(C(C)C(=O)NC2CCCCC2)CC1 (configuration not stated) | -1.01 | 22
COCC1c2c(cnn2CC2CCOCC2)CCN1Cc1ccoc1 (configuration not stated) | 0.211 | -9.29
O=C(c1nc(COc2ccc3c(c2)OCO3)no1)N1CCCC1 | 6.21 | -63.7
CC(C)(CNC(=O)CCOc1cccc(F)c1)C(N)=O | -0.256 | 29.6
CC1COCCN1C(=O)c1cccc(OCc2cscn2)c1 (configuration not stated) | -6.86 | 0.62
O=C(NCC1CCOCC1)[C@@H]1C[C@@H]2CCN(Cc3ccco3)C[C@H]2O1 | 0.32 | 4.1
Cc1nc(C)n(CC2CCCCN2CC(=O)Nc2cccnc2)n1 (configuration not stated) | -1.56 | 7.21
CCc1nc(CN2CCCC(N(C)Cc3cnn(C)c3)C2)no1 (configuration not stated) | 0.747 | -30.2
COc1ccc(C2(NC(=O)CCn3cncn3)CCCCC2)cc1 | -7.19 | 1.34
N#Cc1cn(C2CC2)c(=O)n(CC(O)c2ccc(OC(F)F)cc2)c1=O (configuration not stated) | 1.23 | 14
CCc1ccc(CN2CCCC(CO)(CCOC)C2)cc1 (configuration not stated) | -1.96 | -14
CC1N(CC2CC2)C(=O)COC12CCN(Cc1nccs1)CC2 (configuration not stated) | -0.821 | -13.9
CCC1=N[C@@]2(CC[C@@H]3CN(Cc4ccc(Cl)cc4)C[C@@H]32)C(=O)N1 | 0.626 | 3.7
CC(C)c1cc(N2CCC(CCC(=O)NC3CC3)CC2)n2nccc2n1 | 0.32 | -4.79
CC(C)c1nnc2n1CC(CNCc1ccncc1)CC2 (configuration not stated) | -2.34 | -14.7
O=S(=O)(CCNCc1cccc2c1OCCO2)N1CCOCC1 | -2.82 | -39
Cc1nc(C)n(CC2CCCN2Cc2cc(C)on2)n1 (configuration not stated) | 8.96 | 8.12
CCS(=O)(=O)c1ncc(CN(C)Cc2ccccn2)n1CCOC | 0.893 | 6.2
CC(=O)N(Cc1ncc(C)o1)C1CCN(CCNC2CCCCC2)C1 (configuration not stated) | 1.34 | -30.8
